# Results published in PubChem BioAssay (EPA / NIEHS).
# The source made the active and inactive calls. How the source made its calls: active means hit-call score of the fitted dose curve at least 0.9, where 1 is the maximum; inactive means score below 0.9.
# Experiment: ATG_CRE_CIS: Attagene CIS-FACTORIAL HepG2 Assay for human cAMP Responsive Element (CRE) binding protein 3 (AID 2282926)
# Details: HepG2 CRE cis-reporter, Attagene multiplexed mRNA; actives raise or lower the signal
# Procedure: ATG_CIS is a cell-based, multiplexed-readout assay that uses HepG2, a human liver cell line, with measurements taken at 24 hours after chemical dosing in a 24-well plate.ATG_CRE_CIS is one of 52 assay component(s) measured or calculated from the ATG_CIS assay. It is designed to make measurements of mRNA induction, a form of inducible reporter, as detected with fluorescence intensity signals by Reverse transcription polymerase chain reaction (RT-PCR) and Capillary electrophoresis technology.Data from the assay component ATG_CRE_CIS was analyzed into 1 assay endpoint. This assay endpoint, ATG_CRE_CIS, was analyzed with bidirectional fitting relative to DMSO as the negative control and baseline of activity. Using a type of inducible reporter, measures of mRNA for gain or loss-of-signal activity can be used to understand the reporter gene at the transcription factor-level as they relate to the gene CREB3. Furthermore, this assay endpoint can be referred to as a primary readout, because this assay has produced multiple assay endpoints where this one serves a reporter gene function. To generalize the intended target to other relatable targets, this assay endpoint is annotated to the dna binding intended target family, where the subfamily is basic leucine zipper.
# Human liver HepG2 cells are transiently transfected with multiple reporter transcription units (MRTUs) in 6-well plates using FuGene 6 reagent (Roche; 3 ml FuGene/1 mg DNA). The MRTU constructs are regulated by a cis-regulating element (promoter). […] A major difference between the CIS and TRANS system is that in CIS activities of endogenous TFs are measured, whereas the TRANS assay evaluates changes in activities of exogenous, chimeric NR-Gal4 proteins. […] At the end of 24 hour incubation, total RNA was isolated using TriZol reagent (Invitrogen). The isolated RNA is then reverse-transcribed using oligo(dT) primer and Mo-MLV reverse transcriptase (Invitrogen) with DNAse I (Ambion) treatment for 30 min. The one-tenth of the produced cDNA was amplified by PCR using Taq DNA polymerase (Invitrogen) and two reporter sequence-specific primers. The PCR products were fluorescently labeled by primer extension with 6-arboxyfluorescein (6-FAM) 5'-labeled reporter sequence-specific primer (2 min at 95 C, 20 s at 68 C and 10 min at 72 C) and these products were digested with 5U of HpaI (New England Biolabs) for 2h at 37 C. The fragments were purified using Qiaquick PCR columns (Qiagen), analyzed on an ABI 3130xL genetic analyzer (Applied Biosystems) with peak positions identified by using a set of X-rhodamine (ROX)-labeled MapMarker1000 molecular weight standards (BioVentures). The raw capillary electrophoresis data was processed using Attagraph software (Attagene).
Compound,AC50,outcome
CC(=O)c1cc(C(C)(C)C)cc2c1CCC2(C)C,100 µM (active),–
CC(C#N)CCC#N (stereo not given),–,inactive
BrCCBr,–,inactive
O=C(c1ccccc1)C(Cl)Cl,–,inactive
N#CCc1ccc(Cl)cc1,–,inactive
O=C1CCCN1,–,inactive
O=[N+]([O-])c1ccc(O)c([N+](=O)[O-])c1,–,inactive
CCCCCCCCCl,–,inactive
CC1(C)CCC(Cc2ccc(Cl)cc2)C1(O)Cn1cncn1 (stereo not given),–,inactive
CCN(CC)C(=O)Cl,–,inactive
ClC1=C(Cl)[C@]2(Cl)[C@H]3[C@H]([C@H]4C=C[C@H]3C4)[C@@]1(Cl)C2(Cl)Cl,–,inactive
CCOC(=O)Nc1cccc(OC(=O)Nc2ccccc2)c1,–,inactive
O=C(OC1CCCCC1)c1ccccc1C(=O)OC1CCCCC1,–,inactive
C=CCc1ccc(OC)cc1,–,inactive
O=C(CCl)CCl,24.7 µM (active),–
c1ccc(N=NNc2ccccc2)cc1,–,inactive
C[C@@H](Oc1ccc(Cl)cc1Cl)C(=O)O,–,inactive
COc1ccc(C=O)cc1,–,inactive
CC(Br)C(=O)O (stereo not given),–,inactive
COc1cccc(C=O)c1,–,inactive

Compound,AC50,outcome
ClCC(Cl)CCl,–,inactive
ClC1=C(Cl)[C@]2(Cl)[C@@H]3[C@@H](Cl)[C@@H](Cl)C[C@@H]3[C@@]1(Cl)C2(Cl)Cl,–,inactive
CCOC(=O)CP(=O)(OCC)OCC,–,inactive
CC(=O)C(Cl)C(=O)N(C)C (stereo not given),–,inactive
COP(=S)(OC)Oc1c(Cl)cc(C)cc1Cl,–,inactive
COS(=O)(=O)c1ccc(C)cc1,–,inactive
Nc1ccc(Cl)cc1C(=O)c1ccccc1,–,inactive
O=C(O)C(F)(F)C(F)(F)C(F)(F)C(F)(F)C(F)(F)C(F)(F)F,–,inactive
COP(=S)(OC)Oc1cc(Cl)c(Cl)cc1Cl,–,inactive
Clc1nc(Cl)nc(Cl)n1,–,inactive
CCN1CCC2(CC1)COc1cc3c(cc12)N(C(=O)c1ccc(-c2ccc(-c4nnc(C)o4)cc2C)cc1)CC3,–,inactive
C(=NC1CCCCC1)=NC1CCCCC1,–,inactive
CCCCCCCCC(=O)NCc1ccc(O)c(OC)c1,–,inactive
Nc1ccc(N=Nc2ccc(-c3ccc(N=Nc4c(S(=O)(=O)O)cc5cc(S(=O)(=O)O)c(N=Nc6ccccc6)c(O)c5c4N)cc3)cc2)c(N)c1,–,inactive
C1CCC(NC2CCCCC2)CC1,–,inactive
Oc1ccc(-c2ccccc2)cc1,–,inactive
CCCCCCCCSC(=O)Oc1cc(Cl)nnc1-c1ccccc1,–,inactive
C=CC#N,–,inactive
CCC(=O)c1ccccc1,–,inactive
CCC1(c2ccc(N)cc2)CCC(=O)NC1=O (stereo not given),–,inactive
